The values that follow come from PubChem BioAssay (EPA / NIEHS).

Usually AC50 stands for the concentration at which the activity in the assay is half-maximal.

SMILES strings stand for the structures. Calls of active or inactive are those of the source. How the source made its calls: active means hit-call score of the fitted dose curve at least 0.9, where 1 is the maximum; inactive means score below 0.9.

The assay can be described thus: APR_HepG2_MicrotubuleCSK_24hr: Apredica 24-hour HepG2 Assay for Microtubule CSK Stabilty (AID 2282909). Conditions: HepG2 microtubule cytoskeleton imaging, actives raise or lower the signal. The procedure:
APR_HepG2_24hr is a cell-based, multiplexed-readout assay that uses HepG2, a human liver cell line, with measurements taken at 24 hours after chemical dosing in a 384-well plate.APR_HepG2_MicrotubuleCSK_24hr is one of 10 assay component(s) measured or calculated from the APR_HepG2_24hr assay. It is designed to make measurements of protein conformation, a form of conformation reporter, as detected with fluorescence intensity signals by HCS Fluorescent Imaging technology.Data from the assay component APR_HepG2_MicrotubuleCSK_24hr was analyzed into 1 assay endpoint. This assay endpoint, APR_HepG2_MicrotubuleCSK_24hr, was analyzed with bidirectional fitting relative to DMSO as the negative control and baseline of activity. Using a type of conformation reporter, measures of protein for gain or loss-of-signal activity can be used to understand the signaling at the cellular-level. Furthermore, this assay endpoint can be referred to as a primary readout, because this assay has produced multiple assay endpoints where this one serves a signaling function. To generalize the intended target to other relatable targets, this assay endpoint is annotated to the cell morphology intended target family, where the subfamily is cell conformation.
Cells were treated with dimethyl sulfoxide (DMSO) as a solvent control at a final concentration of 0.5% v/v or with compounds in DMSO with a resulting final DMSO concentration of 0.5% v/v. Compound treatment was done at concentrations of 0.39, 0.78, 1.56, 3.12, 6.24, 12.5, 25, 50, 100, and 200 uM in duplicate on each plate. Cells were treated with compounds for 1, 24, or 72 hr. Carbonyl […] m-chloro-phenylhydrazone (CCCP) and taxol were used as positive controls for mitochondrial function and cytoskeletal stability, respectively; DMSO served as the negative control for this experiment. Cells were fixed by the direct addition of 50 uL formaldehyde in Hank's Balanced Salt Solution (HBSS) to a final concentration of 3.7%. After incubation in the fixation medium for 30 min at room temperature (293-298 K), cells were rinsed twice with HBSS and treated with cell permeabilization buffer (16 uL of 0.5% Triton X-100) for 10 min at room temperature (293-298 K) before labeling. For mitochondrial membrane potential and mitochondrial measurements, pre-fixed cells were incubated with 50 uL of MitoTracker Red CMXRos (Invitrogen) at a concentration of 250 nM for 30 min before fixation. In the remaining cases, post-fixed cells were labeled by incubation with a multiplexed mixture of primary antibodies in HBSS for 60 min at room temperature (293-298 K) to detect immunoreactivity of c-Jun (1:500), phospho-histone H3 (1:100), phospho-histone H2A.x (1:200), p53 (1:400), alpha-tubulin (1:200) and Hoechst 33342 (2 ug/mL). Cells were labeled for multiplexed imaging on two separate plates: a) Hoechst 33342, MitoTracker Red, phospho-histone H3, and alpha-tubulin, and b) Hoechst 33342, phospho-histone H2A.x, and c-Jun. A final rinse with HBSS (50 uL) was performed before analysis. The primary and secondary antibodies for the proteins were phospho-histone H3 (rabbit anti-phospho-histone H3 and FITC-donkey anti-rabbit IgG), phospho-histone H2A.x (mouse anti-phospho-histone H2A.x and FITC-donkey anti-mouse IgG), c-Jun (rabbit anti-phospho-c-Jun and Cy3-donkey anti-rabbit IgG), p53 (sheep anti-p53 and Cy5-donkey anti-sheep IgG), alpha-tubulin (mouse anti-alpha-tubulin and Cy5-donkey anti-mouse IgG). These antibodies are available as the CellCiphr HepG2 assay kit (Millipore).Digital images of each well were captured using a Cellomics ArrayScan VTI (Thermo Scientific Cellomics) (0.8 NA objective, 0.63x optical coupler, and XF-93 filter set) at 20x magnification. The images were acquired using the autofocus feature of the ArrayScan instrument, which entails the following steps. First, the camera focuses on channel 1 (Hoechst 33342), where nuclei are identified. Second, a Z offset of 1 um is used for capturing mitochondria (MitoTracker Red). […]
Consider `C[C@]12CCC(=O)C=C1CC[C@@H]1[C@@H]2CC[C@@]2(C)[C@H]1CC[C@]2(C)O`, for which the outcome was inactive.

Take `O=S(=O)(O)C(F)(F)C(F)(F)C(F)(F)C(F)(F)F`: the outcome was inactive.

Take `O=C(O)C(F)(F)C(F)(F)C(F)(F)C(F)(F)C(F)(F)F`: the outcome was inactive.

Regarding `CCCCCCOC(=O)c1ccccc1C(=O)OCCCCCC`, the result was inactive.

Turning to `COS(=O)(=O)OC`, the molecule was classed as inactive.

Take `Cc1cccc([N+](=O)[O-])c1`: the outcome was inactive.

Consider `c1cc2ccc3cccc4ccc(c1)c2c34`, for which the molecule was called inactive.

With `CO/C=C(/C(=O)OC)c1ccccc1COc1cccc(C(F)(F)F)n1`, the call was inactive.

For the molecule `CN(C)c1nc(=O)n(C2CCCCC2)c(=O)n1C`, the result was inactive.

With `Nn1cnnc1`, the molecule was classed as inactive.

As for `Cc1cc(O)ccc1Cl`, the call was inactive.

Take `O=S(=O)(O)C(F)(F)C(F)(F)C(F)(F)C(F)(F)C(F)(F)C(F)(F)F`: the call was inactive.

Consider `CC(C)(O)C(=O)Nc1ccc([N+](=O)[O-])c(C(F)(F)F)c1`, for which the molecule was classed as inactive.

`Clc1ccc(C(Cl)(Cl)Cl)cc1`: the outcome was inactive.

As for `Cc1ccccc1CO[C@@H]1C[C@@]2(C(C)C)CC[C@]1(C)O2`, the result was inactive.

On to `COc1ccc(O)c(C(C)(C)C)c1`, for which the molecule was called inactive.

As to `C[C@]12CCC(=O)C=C1CC[C@@H]1[C@@H]2CC[C@]2(C)C(=O)CC[C@@H]12`, the molecule was called inactive.

On to `Cc1ccccc1[N+](=O)[O-]`, for which the outcome was inactive.

Regarding `Clc1ccc(Cl)cc1`, the call was inactive.

For `Cc1cc(-c2ccc(N)c(C)c2)ccc1N`, the outcome was inactive.

For the molecule `CC(c1ccc(O)cc1)(c1ccc(O)cc1)c1ccc(O)cc1`, the call was inactive.

As to `Oc1ccc(Cl)cc1Cl`, the molecule was called inactive.

On to `O=C(NC(=O)c1c(F)cccc1F)Nc1cc(Cl)c(OC(F)(F)C(F)F)c(Cl)c1`, for which the result was inactive.

Turning to `CCC(C)(CC)c1cc(NC(=O)c2c(OC)cccc2OC)on1`, the molecule was classed as inactive.

On to `CCCCCCCCOC(=O)c1ccccc1C(=O)OCCCCCCCC`, for which the molecule was called inactive.

With `O=C(NC(=O)c1cc(F)c(F)cc1Cl)Nc1cc(F)ccc1N1CCC(C(=O)O)CC1`, the result was inactive.

`CC(C)(c1ccccc1)c1ccc(O)cc1`: the molecule was called inactive.

As for `c1ccc(-c2ccccc2)cc1`, the result was inactive.

Turning to `C=CC(N)=O`, the call was inactive.

For `Oc1c(Cl)c(Cl)c(Cl)c(Cl)c1Cl`, the molecule was called inactive.

As for `Nc1ccc(-c2ccc(N)cc2)cc1`, the molecule was classed as inactive.

As to `O=C(O)C(F)(F)C(F)(F)C(F)(F)C(F)(F)C(F)(F)C(F)(F)C(F)(F)C(F)(F)C(F)(F)F`, the molecule was called inactive.

On to `CCC(C)c1cc([N+](=O)[O-])cc([N+](=O)[O-])c1O` (stereo not given), for which the molecule was called inactive.

Consider `ClC1=C(Cl)[C@]2(Cl)[C@@H]3[C@@H](Cl)[C@H]4O[C@H]4[C@@H]3C1(Cl)C2(Cl)Cl`, for which the AC50 is 82.1 µM (active).

Consider `CC1=C2C[C@H]3[C@@H](CC=C4C[C@@H](O)CC[C@@]43C)[C@@H]2CC[C@]12O[C@@H]1C[C@H](C)CN[C@H]1[C@H]2C`, for which the molecule was called inactive.

`ClC(Cl)=C(c1ccc(Cl)cc1)c1ccc(Cl)cc1`: the call was inactive.

For `Clc1ccc(C(c2ccccc2Cl)C(Cl)(Cl)Cl)cc1` (stereo not given), the AC50 was 74.4 µM (active).

Consider `Cc1cc2c3c(c1)C(c1ccccc1)=N[C@@H](NC(=O)c1ccncc1)C(=O)N3CC2`, for which the molecule was called inactive.

Take `CCOC(=O)C(O)(c1ccc(Cl)cc1)c1ccc(Cl)cc1`: the AC50 is 89.7 µM (active).

Consider `Cc1ccc(O)c(C)c1`, for which the result was inactive.
